Compound activity: PubChem BioAssay, National Center for Advancing Translational Sciences (NCATS)
Compounds with a hit are over-represented: about 2.4% of the library has one in this group of screens.
D2 antagonist: D2 dopamine receptor (human) antagonism; HEK293 TREx D2 cells, calcium flux, dopamine EC80; inhibition, % at 10 µM; 2% of 340,000 active; AID 485344; in the data active means inhibition above about 30%; inactive means below that, where a call was filed; further: 0% is about no effect
Target sequence (P14416 whole entry, looked up): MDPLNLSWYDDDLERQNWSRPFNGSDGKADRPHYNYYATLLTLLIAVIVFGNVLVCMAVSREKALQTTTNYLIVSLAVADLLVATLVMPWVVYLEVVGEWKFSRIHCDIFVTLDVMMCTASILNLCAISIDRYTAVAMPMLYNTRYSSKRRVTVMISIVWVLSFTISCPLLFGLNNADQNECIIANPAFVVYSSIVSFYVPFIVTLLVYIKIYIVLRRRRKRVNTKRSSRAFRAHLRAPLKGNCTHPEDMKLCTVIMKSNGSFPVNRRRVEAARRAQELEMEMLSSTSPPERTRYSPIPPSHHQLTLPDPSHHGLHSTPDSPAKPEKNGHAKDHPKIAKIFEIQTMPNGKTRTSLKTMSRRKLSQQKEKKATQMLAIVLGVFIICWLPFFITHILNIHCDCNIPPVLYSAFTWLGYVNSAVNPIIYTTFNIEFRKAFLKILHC
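Read-out: kinetic calcium fluorescence (1 cycle/s) in inducible HEK293 T-REx D2 cells after an EC80 dopamine addition that followed 180 s compound preincubation. Loss of the dopamine response indicates antagonism.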
D2 ag-1: D2 dopamine receptor (human) agonism. P14416. HEK293 T-REx D2 cells, calcium flux agonist mode. activation, % at 2 µM. 0.53% of 340,000 active. AID 485358;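 active means activation over 3 SD above normal in the single-dose calcium agonist read, cut at about 30% in these data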; further: 0% is about no effect
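HEK293 Trex D2 cells, tetracycline-induced, o/n 30 C 5% CO2; no-wash Ca dye, RT 30–90 min; 10-cycle baseline, 23 nl cpd added, kinetic Ca read 180 s; agonist hits = positive Ca response.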
D2 PAM-1: positively modulates the human D2 dopamine receptor allosterically. HEK293 T-REx D2, calcium flux, EC20 dopamine potentiation. P14416. potentiation, % at 10 µM. AID 485347. 0.34% of 340,000 active;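 active means potentiation over 3 SD above the plate norm, cut at about 30% in these data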; further: 0% is about no effect
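Tetracycline-induced Hek293 Trex D2 cells, force-coupled to calcium, loaded with no-wash calcium dye. Compound added with 180 s kinetic read for agonism, then EC20 dopamine and a further 180 s read for potentiation.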
D2 ag-2: activates the human D2 dopamine receptor | activation, % (test concentration not listed) | DiscoveRx PathHunter D2 beta-arrestin, luminescence, 90 min; 100% = 57 uM dopamine signal | P14416 | AID 624465 | 0.084% of 360,000 active; in the data active means activation above about 40%; inconclusive means between about 15% and that limit
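DiscoveRx PathHunter D2 beta-arrestin cells (2,100/well) attached overnight, then compound-stimulated 90 min at 37 C in HBSS/10 mM HEPES/0.1% Tween-20 buffer; beta-galactosidase complementation read by luminescence after 1 h at ambient temperature. Dopamine 57 uM final (EC100) as control.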
D2 PAM-2: human D2 receptor positive allosteric modulation; P14416; DiscoveRx D2 beta-arrestin cells, luminescence, 90 min; 100% = 57 uM dopamine signal; potentiation, % (test concentration not listed); 0.23% of 360,000 active; AID 624464; in the data active means potentiation above about 50%; inconclusive means mostly about 30% to 49%
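PathHunter D2 cells, attached overnight at 37 deg C, received compound in DMSO plus dopamine at EC20 (50 nM final) for 90 min at 37 deg C. Beta-arrestin recruitment was read as luminescence after 1 h with detection reagent at ambient temperature.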
Numbers without * were called inactive; u = inconclusive; x = no result given; ! = a repeat was not active.

SMILES	D2 antagonist	D2 ag-1	D2 PAM-1	D2 ag-2	D2 PAM-2
CCOc1ccc(NC(=O)c2ccc(F)c(S(=O)(=O)NCc3ccc4c(c3)OCO4)c2)cc1	x	0.3	-0.9	x	x
O=C(CC(c1ccccc1)c1cc(Br)ccc1O)NCCN1CCOCC1 (stereo unspecified)	77.0*	-2.6	7.6	-1.9	-32.3
CCOc1ccccc1NC(=O)c1nc2nc(C)cc(C(F)F)n2n1	x	0.8	-2.9	x	x
CCN(CC)S(=O)(=O)c1ccc(NC=C(C#N)C#N)cc1	74.1*	-0.2	-2.1	2.7	-1.7
Cc1ccc(/C=C/c2ccc(=O)n(Cc3ccc(Cl)cc3Cl)n2)cc1	4.2	0.1	36.0*	-1.9	-1.1
CCC1CN(C(=O)N2CCC(C(=O)NCCc3cc(OC)ccc3OC)CC2)c2ccccc2O1 (stereo unspecified)	x	-0.1	7.9	x	x
CCOC(=O)c1cc(OC(=O)c2cc(OC)cc(OC)c2)n(-c2ccccc2)n1	x	x	5.7	x	x
Cc1ccc(S(=O)(=O)Nc2cc3c(C(=O)Nc4ccccc4)c(C)oc3c3ccccc23)cc1	-0.3	1.3	-3.4	13.0	83.9*
N#Cc1ccc(C(=O)CN2CCN(c3ccccc3)CC2)cc1	16.2	35.1*	-22.7	-1.7	-13.8
CCOc1ccc(-c2nc(-c3cccnc3)no2)cc1	-18.0	0.4	-4.3	-1.1	4.6
COc1cc2c(cc1OC)CN(CC(=O)NC(=O)NCc1ccccc1)CC2	-0.3	1.8	24.5	-1.9	-3.1
O=C(/C=C/c1ccc2c(c1)OCO2)NCCSCc1c(Cl)cccc1Cl	33.8*	-2.0	6.6	0.7	1.2
Cc1cc(C)c2c(c1)c(C)cc1nnc(SCC(=O)c3ccccc3)n12	x	x	-6.6	x	x
COc1ccc(/C=C/c2nnc(NC(=O)CSc3ccc(C)cc3)s2)cc1	x	x	x	-2.7	-1.7
Cc1ccc(C(=O)OC2CCOC2=O)cc1NC(=O)c1ccco1 (stereo unspecified)	35.4*	1.3	-9.6	-0.5	2.2
O=C(NCCc1ccc(Cl)cc1)c1ccc(CS(=O)(=O)c2ccc(Cl)cc2)o1	x	x	-10.6	x	x
CCOC(=O)c1c(C)[nH]c(CCC(=O)Nc2c(C)cccc2CC)c1C	x	-0.2	6.4	x	x
COC(=O)CSc1nnc(-c2ccc(S(=O)(=O)NCc3ccccc3Cl)cc2)o1	33.3*	0.3	9.7	2.7	29.4
Cc1cc(C)cc(NC(=O)CCc2c(C)nc3c(c2C)c(=O)n(C)c(=O)n3C)c1	x	-1.3	4.1	x	x
CN1C(C(=O)NCCc2cccs2)CC2Cn3c(nc4cc(Cl)c(Cl)cc43)C21 (stereo unspecified)	47.5*	0.8	0.4	2.9	-16.8
CCN(CC(=O)Nc1cc(Cl)ccc1C)C(=O)C1CC(=O)N(Cc2ccccc2)C1 (stereo unspecified)	7.5	0.1	-24.8	3.2	-13.0
CCOc1ccc(/C=C2/C(=O)N(c3ccc(OC)cc3)C(=S)N2CC(=O)OC)cc1OCC	17.5	0.8	-2.1	-4.1	10.2
CCN(c1ccccc1)c1ncnc2c1cnn2-c1ccc(OC)cc1	x	-0.2	-11.8	x	x
CCOC(=O)C1CCCN(Cc2ccc(OCc3ccccc3)cc2)C1 (stereo unspecified)	86.1*	9.9	-38.0	-1.0	-83.5
N#Cc1c(C(F)(F)F)cc(-c2ccccc2Cl)[nH]c1=O	44.4*	0.6	2.3	2.0	4.8
SMILES	D2 antagonist	D2 ag-1	D2 PAM-1	D2 ag-2	D2 PAM-2
Cc1cc(C)n(C(=O)c2ccc(NC(=O)CC(C)C)cc2)n1	32.9*	0.4	-11.1	-0.7	-11.8
CCc1ccc(NC(=O)c2ccc(F)c(S(=O)(=O)NCCc3ccc(OC)c(OC)c3)c2)cc1	x	1.0	-11.9	x	x
Cc1cccc(N2CCN(C(=O)C3CCN(S(=O)(=O)Cc4ccccc4)CC3)CC2)c1C	x	1.2	6.1	x	x
Cc1cc(C)cc(NC(=O)CSc2nc3nc(C)cc(C)c3c(=O)[nH]2)c1	34.6*	0.6	-2.5	0.9	1.7
CCOC(=O)C(CC(=O)O)NCc1ccco1 (stereo unspecified)	7.3	0.9	11.7	-3.3	-6.5
Cc1ccc(C)c(Nc2c(F)c(F)c(F)c(F)c2C(=O)O)c1	-1.9	-0.5	32.5*	4.2	13.2
CC(C)(CC(=O)O)Cc1nc(-c2ccc(Cl)cc2)no1	43.6*	-1.8	-4.5	-3.0	-5.9
